PG9 Ab binder – binders of HIV-1 gp120 antibody PG9, primary screen, biochemical, TR-FRET; TR-FRET gp120-PG9 antibody binding; inhibition, % at 6.7 µM; 360,000 compounds, 0.43% hits; in the data active = inhibition above about 8.5%
KLK7 zymogen act – proKLK7 zymogen activators, primary screen, biochemical, fluorescence intensity; Kallikrein-7 (Homo sapiens), P49862; purified proKLK7, EDANS-DABCYL substrate fluorescence; 100% is mature enzyme control, 0% vehicle; activation, % at 7 µM; 370,000 compounds, 0.9% hits; AID 652039, 2013;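 active = activation above the mean of all tested compounds plus 3 SD, computed per campaign excluding outliers beyond control limits, cut at about 13% in these data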
Target sequence (P49862 whole entry, looked up): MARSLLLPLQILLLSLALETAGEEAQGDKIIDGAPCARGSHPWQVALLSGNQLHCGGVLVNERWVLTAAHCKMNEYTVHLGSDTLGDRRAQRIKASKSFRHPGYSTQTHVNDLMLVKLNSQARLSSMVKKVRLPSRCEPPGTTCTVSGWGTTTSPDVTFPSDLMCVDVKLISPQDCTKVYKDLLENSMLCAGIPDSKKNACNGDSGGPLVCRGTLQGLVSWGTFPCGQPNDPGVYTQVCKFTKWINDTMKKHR
JMJD2C inh – inhibitors of GASC-1 histone demethylase, primary screen, biochemical, fluorescence, DELFIA europium | Lysine-specific demethylase 4C (Homo sapiens), Q9H3R0 | GST-JMJD2C(1-420) H3K9me3 demethylation | inhibition, % at 2.35 µM | 330,000 compounds, 0.069% hits | AID 2099, 2009;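 active = more than half of a compound's replicate wells show inhibition beyond 50%, single wells judged on their own value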;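 note: signal counts dimethyl H3K9 product captured on neutravidin plate; 0% = median of DMSO wells and 100% = 0.3 times that DMSO median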
PP1 inh – PP1-alpha phosphatase inhibitors, primary screen, counter-screen for PP5 inhibitor project, biochemical, fluorescence, OMFP substrate, single point. Serine/threonine-protein phosphatase PP1-alpha catalytic subunit (Homo sapiens), P62136. purified PP1alpha. inhibition, % at 6.7 µM. 320,000 compounds, 0.9% hits;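 active = inhibition above the mean inhibition of all tested compounds plus 3 SD, computed separately for each screening campaign, cut at about 15% in these data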
Target sequence (P62136 whole entry, looked up): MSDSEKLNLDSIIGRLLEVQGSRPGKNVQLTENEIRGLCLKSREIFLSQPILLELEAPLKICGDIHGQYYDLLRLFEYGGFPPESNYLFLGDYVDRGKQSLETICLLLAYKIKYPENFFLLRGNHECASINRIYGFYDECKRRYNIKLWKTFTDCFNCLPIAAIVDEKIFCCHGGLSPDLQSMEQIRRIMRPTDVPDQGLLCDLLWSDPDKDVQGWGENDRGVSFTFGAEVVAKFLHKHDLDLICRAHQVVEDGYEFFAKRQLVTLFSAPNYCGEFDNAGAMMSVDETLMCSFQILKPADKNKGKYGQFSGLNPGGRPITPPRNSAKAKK
Rev-erbA mod – modulators of Rev-erb alpha DNA binding, primary screen, biochemical, FITC-DNA, fluorescence polarization, uHTS | Rev-erbα–FITC-DNA binding, 90 min | activity, % at 10 µM | AID 1259318, 2017 | 370,000 compounds, 0.79% hits;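 active = activity above about 14%, limit read from the data; passing the limit was not always enough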;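 note: 0% = DMSO wells with 35 nM protein and 100% = DMSO wells with 750 nM protein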
PP5 primary – PP5 phosphatase inhibitors, primary screen, biochemical, fluorescence. 320,000 compounds, 0.18% hits. purified PP5c, OMFP substrate fluorescence. AID 1987, 2009. inhibition, % at 6.7 µM. Serine/threonine-protein phosphatase 5 (Homo sapiens), P53041;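 active = inhibition above the campaign's mean inhibition across all tested compounds plus 3 SD, cut at about 9.5% in these data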;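 note: 0% = DMSO only and 100% = 100 µM cantharidin control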
* hit, by the source's call; ? = inconclusive; · = no result given. Sampled rows, rich in hits. Any-hit rate of the full collection: about 2.8%.

SMILES | PG9 Ab binder | KLK7 zymogen act | JMJD2C inh | PP1 inh | Rev-erbA mod | PP5 primary
O=C(O)CN1C(=O)/C(=C\c2cc(Br)ccc2OCc2ccc(F)cc2)SC1=S | -3.3 | 0.5 | -5.5 | 17.0* | -2.5 | 3.6
Oc1ccc(CN2CCc3ccccc3C2)c2cccnc12 | -3.0 | -0.3 | -20.7 | 15.2* | 0.7 | 9.5
COC(=O)C1=C(C)N(Cc2ccccc2C(F)(F)F)C(=NCc2ccccc2)NC1c1ccc(Cl)cc1 (stereo not drawn) | -1.2 | -1.0 | · | · | 1.5 | ·
NC(=O)CC(NC(=O)Cc1ccc(Br)cc1)c1ccc(NCc2ccc(F)c(F)c2)c([N+](=O)[O-])c1 (stereo not drawn) | -0.6 | 0.7 | -5.0 | 16.9* | -0.7 | 5.1
CCN(CC)C(=O)CSc1nc(-c2cccs2)cc(-c2cccs2)c1C#N | 1.1 | -0.9 | 9.2 | 15.7* | 7.1 | -0.1
O=C(c1cccc(Br)c1)N1CCC(Oc2cccnc2)CC1 | · | 0.1 | · | · | -3.0 | ·
COc1cc(C(=O)Nc2nc3ccccc3s2)ccc1OCc1c(C)noc1C | 11.0* | -0.5 | 5.8 | 1.6 | -0.9 | 1.6
CN(C)c1ccc([C@@H]2[C@@H]([N+](=O)[O-])[C@H]3C=Cc4ccccc4N3[C@H]2C(=O)c2ccc(Cl)cc2)cc1 | -1.0 | -0.8 | 7.0 | 16.1* | 0.4 | 0.7
CCCN(CCC)CCCNC(=O)c1cc2cc3ccc(OC)cc3nc2o1 | 1.6 | 61.4* | 125.7 | -4.9 | -1.5 | 1.9
CCCCC1=CC2=C(c3ccco3)C(=O)C(C)(OC(=O)c3ccc(OC)cc3)C(=O)C2=CN1c1ccc(OC)cc1 (stereo not drawn) | 11.0* | -0.3 | 9.3 | 15.7* | 5.0 | 2.5
CCN(CC)CCOc1cc2c(nn1)Oc1ccccc1N2C | -0.4 | 16.3* | -1.5 | 0.0 | -0.1 | -1.6
Cc1ccc(/C=C2\SC(N3CCN(C(c4ccccc4)c4ccccc4)CC3)=NC2=O)o1 | 2.4 | -1.2 | 13.9 | 17.4* | -3.1 | 1.8
Cc1ccc(C(=O)NC2CCCCN(Cc3ccc(Cl)cc3)C2=O)c(C)c1 (stereo not drawn) | · | 0.2 | · | · | 0.7 | ·
COc1ccc(-c2cn3cc(C)ccc3n2)cc1F | -0.4 | 1.4 | -12.4 | -0.4 | 4.3 | 1.7
N=C1SC(c2ccccc2)C(=O)N1c1ncc(Cc2ccccc2Cl)s1 (stereo not drawn) | -3.1 | -0.4 | -3.4 | 15.6* | -5.8 | -1.4
CCC(C(=O)O)n1nc(-c2ccccc2)c2cc(Cl)ccc21 (stereo not drawn) | 0.7 | 0.1 | 2.5 | -2.5 | -3.8 | 2.1
O=C(Cn1nc(-c2ccc(Cl)cc2)ccc1=O)NCC1COCCO1 (stereo not drawn) | -1.5 | -0.5 | 71.4* | -1.3 | 2.3 | -2.3
COc1ccc2c(=O)c3ccccc3oc2c1 | -0.2 | -0.5 | ? | -4.7 | 0.4 | 1.3
Cn1nnnc1SCC1=C(C(=O)O)N2C(=O)[C@H](NC(=O)C(OC=O)c3ccccc3)C2SC1 (stereo partly drawn) | · | · | · | · | -7.2 | ·
O=c1[nH]c(-c2ccccc2)cn1C1CCN(Cc2ccc(-c3nc4ccc(Br)cc4nc3-c3ccccc3)cc2)CC1 | 2.2 | -1.6 | · | · | 11.3 | ·
CCC(=O)Nc1sc2c(c1C#N)CCC2 | 0.7 | -0.1 | -7.5 | 0.9 | 0.3 | -0.5
CCOC(=O)c1cccc(NC(=O)CN(C)S(=O)(=O)c2ccc(Br)s2)c1 | · | -0.9 | · | · | 2.2 | ·
CC1CCN(CCCn2c(=S)[nH]c3ccc(N4CCOCC4)cc3c2=O)CC1 | 0.7 | 52.6* | 19.2 | -1.9 | 4.0 | 2.5
Cc1ccc2nsnc2c1NC(=O)c1ccc(-c2cc(Cl)ccc2Cl)o1 | 1.5 | -19.7 | 4.1 | 25.4* | 0.8 | 4.5
CCCC1CCC2(CC1)CCC2OC(=S)NCc1ccc(Cl)cc1 (stereo not drawn) | · | · | · | · | 2.9 | ·
SMILES | PG9 Ab binder | KLK7 zymogen act | JMJD2C inh | PP1 inh | Rev-erbA mod | PP5 primary
CC(=O)Nc1cc(OC(C)=O)c2nonc2c1OC(C)=O | -10.4 | 40.0* | 16.7 | 59.6* | 0.9 | 8.2
Cc1ccc(C)c(OCC(=O)Nc2nonc2NC(=O)COc2cc(C)ccc2C)c1 | -0.1 | 0.1 | 14.5 | 16.6* | -0.2 | 4.9
Cc1ccc(NC(=S)NNC(=O)CSc2nc3sc4c(c3c(=O)n2-c2ccccc2)CCCC4)cc1 | · | -1.2 | · | · | -1.4 | ·
Cc1cc(-c2ccc(N=Nc3c(S(=O)(=O)O)cc4cc(S(=O)(=O)O)cc(N)c4c3O)c(C)c2)ccc1N=Nc1c(S(=O)(=O)O)cc2cc(S(=O)(=O)O)cc(N)c2c1O | · | · | · | 75.8* | · | 17.7*
CCOc1ccc(C2C3=C(Nc4nc(N)[nH]c(=O)c42)c2ccccc2C3=O)cc1 (stereo not drawn) | -7.9 | -0.9 | -6.5 | 1.9 | 3.5 | 0.6
CC1=C[C@@H]2[C@H]3C(=O)N(Cc4ccccc4)C(=O)[C@H]3[C@@H]1[C@@H]1O[C@@]3(C(=O)N(C)c4ccccc43)C3=C(CCCC3=O)N21 | 1.3 | 0.9 | · | · | 0.3 | ·
Cn1c(=O)[nH]c(=O)c2c1nc(SCCN1CCOCC1)n2CCCc1ccccc1 | 18.8* | 0.7 | -5.7 | -1.4 | -12.0 | 3.2
Cc1cc(-c2n[nH]c(=S)n2-c2ccccc2)nn1C | -0.6 | -0.4 | 1.0 | -2.6 | -3.5 | 0.8
Cc1ccc(C(=O)N/C(=C\c2ccc([N+](=O)[O-])cc2)C(=O)NCCc2ccccc2)cc1 | -1.4 | -0.8 | -6.9 | 16.6* | -3.4 | -0.8
C[C@@H]1ON(C)[C@H]2C[C@H]3c4[nH]c5c(-c6ccc(C(F)(F)F)cc6)cccc5c4CCN3C(=O)[C@@H]12 | -2.7 | 0.0 | · | · | -5.0 | ·
COC(=O)[C@]12C[C@H](CC(=O)NCC3CCCCC3)C(=O)N(Cc3ccc4c(c3)OCO4)C1=C[C@H](C(C)C)O[C@@H]2C1CC1 | · | 0.5 | · | · | 4.0 | ·
CCC(CC)Nc1ccc(C(CC(N)=O)NC(=O)Cc2cccc3ccccc23)cc1[N+](=O)[O-] (stereo not drawn) | -0.1 | -0.3 | -4.7 | 17.3* | -0.5 | 1.7
O=C(CCC(=O)N1CCCCC1)Nc1nnc(C2CCCCC2)s1 | -2.2 | 0.1 | -3.9 | -3.6 | -3.7 | -2.2
Cc1nn(Cc2ccc(F)cc2)c2sc(C(=O)Nc3nccs3)cc12 | 15.5* | -0.4 | -14.9 | 1.6 | 12.0 | 2.3
